Activity calls are given as the source filed them.

Test [1] can be described thus: compound effects on lung adenocarcinoma cell viability – A549, calcein-AM fluorescence, 48 h, basal, profiling panel (AID 1162). Particulars: higher = more signal.
Test [2] can be described thus: compound effects on differentiated 3T3-L1 adipocyte viability – cell-based, 3T3-L1 adipocytes, calcein-AM fluorescence, 48 h, basal, profiling panel (AID 1163). Particulars: 3T3-L1 adipocytes viability, higher = more signal.
Test [3] in a line: compound effects on hepatocellular carcinoma cell viability – HepG2, calcein-AM fluorescence, 48 h, basal, profiling panel (AID 1164). The following applies: higher = more signal.
Test [4] is described as follows: compound effects on multiple myeloma cell viability – MM1S, calcein-AM fluorescence, 48 h, basal, profiling panel (AID 1165).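 Also: viability of MM1S multiple myeloma cells under basal unstimulated conditions.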 The following applies: higher = more signal.
The nature of test [5]: calcein-AM signal in unstimulated myeloma cells – cell-based, calcein-AM fluorescence, 48 h, PK04 Diversity Set, profiling panel (AID 1166).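 Also: cells grown under basal conditions without added stimulus.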 Particulars: RPMI8226 myeloma viability, higher = more signal.
Test [6] is described as follows: JC-1 mitochondrial signal, unstimulated HepG2 cells – cell-based, JC-1 fluorescence, 24 h, 100 nL compound, profiling panel (AID 1167). The following applies: HepG2 mitochondrial potential, higher = more signal.
Test [7] can be described thus: JC-1 mitochondrial signal, unstimulated adipocytes – cell-based, JC-1 fluorescence, 3T3-L1 adipocytes, 24 h, 100 nL compound, profiling panel (AID 1168). The following applies: JC-1 mitochondrial fluorescence, higher = more signal, called active from +8 up or from −8 down.
A short description of test [8]: JC-1 mitochondrial signal, unstimulated myeloma cells – cell-based, JC-1 fluorescence, RPMI8226, 24 h, 100 nL compound, profiling panel (AID 1169). The following applies: JC-1 mitochondrial potential fluorescence, higher = more signal.
The nature of test [9]: JC-1 mitochondrial signal, unstimulated MM1S myeloma – cell-based, JC-1 fluorescence, 24 h, 100 nL compound, profiling panel (AID 1170). The following applies: MM1S mitochondrial potential, higher = more signal.
The nature of test [10]: resazurin metabolic signal in A549 cells – cell-based, resazurin fluorescence, 24 h, PK04 Diversity Set, profiling panel (AID 1171). The following applies: A549 viability, higher = more signal, called active from +8 up or from −8 down.
Also: test concentration not given here.

In the case of `C[C@@H]1CC[C@@H](C(=O)O)N[C@H]1c1cccc(N2CCOCC2)c1`, the z-score was 1.03 in [1]; -0.219 in test [2]; 0.0881 in [3]; 0.401 in [4]; 1.07 in test [5]; 1.66 in test [6]. Also, the z-score in test [7] was 0.631 (inactive); in test [8] it was -0.157; in test [9], -0.144; in test [10] it was 0.148 (inactive).

As to `CCOC(=O)CCN1C(=O)[C@H]2[C@@H]3C(=CC[C@H]2C1=O)C(=O)[C@H]1O[C@H]1[C@H]3O`, the z-score in test [1] is 0.762; in [2], 0.453; in test [3], -0.564; in test [4], -3.19; in test [5] it was -3.72; in [6] it was -1.23. The z-score is 0.501 (inactive) in [7], -1.1 in test [8], -2.74 in test [9] and -0.899 (inactive) in [10].

`CC(CCN1CCCc2nc(C)c(C)cc21)=NOC[C@@H](C)[C@H](OCc1ccccc1)C(C)C`: the z-score in test [1] was 0.803; in test [2], 1.05; in test [3], 1.18; in [4] it was -2.37; in [5] it was 0.0389; in [6] it was 1.94. Moreover, the z-score in [7] is -0.584 (inactive); in [8] it was 0.395; in test [9], -1.46; in [10] it was -0.602 (inactive).

Take `COC(=O)[C@@H]1CC[C@H](C)[C@@H](c2ccc(Br)cc2)N1C[C@@H](O)CN=[N+]=[N-]`: the z-score in test [1] is -0.618; in test [2], 0.379; in test [3] it was -0.494; in test [4] it was -0.682; in [5], -1.4; in test [6], 0.462. Moreover, the z-score in test [7] is 0.866 (inactive); in test [8], 0.65; in test [9], -0.553; in [10], 0.0136 (inactive).

As for `CCCNC(=O)OC[C@H]1O[C@H](CCON=C[C@@H](NS(=O)(=O)c2ccc(C)cc2)[C@H](C)C=CCC(=O)OC)C=C[C@@H]1Oc1ccc(OC)cc1`, the z-score was -0.321 in test [1]; 0.973 in test [2]; -1.18 in [3]; -0.0312 in [4]; -0.773 in test [5]; 0.421 in [6]. In addition, the z-score in [7] was -2.4 (inactive); in test [8], -0.806; in test [9], 0.364; in test [10] it was 0.141 (inactive).

For `O=C1[C@H]2[C@H]3[C@H](O)[C@H](O)CC(=NO[C@@H]4O[C@H](CO)[C@@H](O)[C@H](O)[C@H]4O)[C@H]3CC[C@H]2C(=O)N1C[C@@H]1CCCO1`, the z-score in test [1] is 0.676; in test [2], -0.568; in [3], 0.184; in [4] it was 0.7; in test [5], 0.269; in test [6], 0.607. Moreover, the z-score in test [7] is 0.572 (inactive); in test [8], 0.39; in test [9], -1.13; in [10], -0.6 (inactive).

Turning to `CO[C@@H]1C=CCC(=O)N[C@@H](C)C(=O)OC[C@@H](OC)[C@H](C)C=CCC(=O)OC[C@H]1C`, the z-score was 0.234 in [1]; 0.374 in [2]; 0.0804 in [3]; 0.316 in test [4]; 0.389 in [5]; 0.589 in test [6]. Besides, the z-score was -0.848 (inactive) in test [7], 0.674 in test [8], 0.704 in test [9] and 0.474 (inactive) in test [10].

As for `COC(=O)CC=C[C@@H](C)[C@@H](C=NOC(C)CN1CCCc2nc(C)c(C)cc21)NS(=O)(=O)c1ccc(C)cc1` (stereo not given in full), the z-score in test [1] is 0.969; in test [2], -0.176; in [3], 0.0666; in test [4], -1.08; in test [5], -0.427; in [6], -0.486. Also, the z-score in test [7] is -0.774 (inactive); in [8], 0.462; in test [9] it was -0.534; in [10], -0.726 (inactive).

For `CC(=O)OC[C@H]1O[C@H](CC=NOC(C)CN2CCCc3nc(C)c(C)cc32)C=C[C@@H]1OC(C)=O` (stereo not given in full), the z-score is -0.234 in test [1]; 0.114 in test [2]; -0.806 in test [3]; -2.94 in [4]; -0.639 in test [5]; -0.706 in test [6]. Further, the z-score in test [7] is 0.264 (inactive); in [8], -0.131; in test [9] it was -0.188; in [10], -0.135 (inactive).

For `CC(C)=NO[C@H](C)c1cn([C@@H]2COC[C@H]2O)nn1`, the z-score is 0.874 in [1]; -0.573 in [2]; 0.818 in [3]; 0.0495 in test [4]; -0.275 in test [5]; 1.01 in [6]. The z-score in test [7] is 0.0682 (inactive); in test [8], 0.183; in test [9], -0.593; in [10], -0.483 (inactive).

Take `CC(C)CON=C1C[C@@H](O)[C@@H](O)[C@@H]2[C@@H]3C(=O)N(c4ccc(F)cc4F)C(=O)[C@@H]3CC[C@@H]12`: the z-score was -0.793 in test [1]; 0.44 in test [2]; -0.464 in test [3]; -0.102 in [4]; -0.587 in test [5]; 1.31 in test [6]. The z-score is -0.4 (inactive) in [7], -0.648 in test [8], -0.425 in test [9] and 0.491 (inactive) in test [10].

On to `O=C1[C@H]2[C@H]3[C@H](O)[C@H](O)CC(=NO[C@@H]4O[C@H](CO)[C@@H](O)[C@H](O)[C@H]4O)[C@@H]3CC[C@H]2C(=O)N1C[C@@H]1CCCO1`, for which the z-score is -0.863 in test [1]; -0.0334 in test [2]; -0.618 in [3]; -0.0584 in test [4]; -2.03 in test [5]; -0.42 in test [6]. Further, the z-score was -0.0322 (inactive) in test [7], 0.0485 in test [8], -1.16 in test [9] and 0.226 (inactive) in test [10].

On to `CC(CCN1CCCCc2nc(C)c(C)cc21)=NO[C@@H](C)c1cc(-c2c(C)cc(C)cc2C)no1`, for which the z-score in test [1] was 1.08; in test [2], 0.531; in test [3], 0.148; in test [4], -2.9; in test [5], -3.77; in test [6], 4. In addition, the z-score in [7] is 0.159 (inactive); in test [8] it was -0.831; in test [9], -1.74; in test [10] it was 2.06 (inactive).

Turning to `CC(C)=CCCC(C)=CCON=C1C[C@@H](O)[C@@H](O)[C@@H]2[C@@H]3C(=O)N(c4cccc(Oc5ccccc5)c4)C(=O)[C@@H]3CC[C@H]12`, the z-score in test [1] was 0.0267; in test [2], -0.796; in test [3], 0.285; in [4], -1.97; in test [5], 0.504; in test [6], -0.253. Further, the z-score was 0.496 (inactive) in test [7], -0.203 in [8], -0.907 in test [9] and 0.533 (inactive) in test [10].

On to `CC(C)C(=O)N[C@H]1CCCN1C(=O)C=Cc1ccccc1`, for which the z-score is -0.0724 in test [1]; -0.578 in test [2]; 0.176 in test [3]; -0.903 in [4]; -0.1 in [5]; -0.541 in test [6]. Also, the z-score in test [7] is -0.288 (inactive); in test [8] it was 0.6; in test [9] it was -0.0562; in [10] it was 0.182 (inactive).

On to `CC(C)=CCCC(C)=CCON=C1C[C@@H](O)[C@@H](O)[C@@H]2[C@@H]3C(=O)N(Cc4ccc5c(c4)OCO5)C(=O)[C@@H]3CC[C@H]12`, for which the z-score in test [1] is -0.0007; in [2] it was 0.0614; in [3], -0.579; in test [4], -2.32; in [5], -1.31; in test [6] it was -0.214. In addition, the z-score in test [7] is -0.412 (inactive); in [8] it was -0.655; in test [9] it was -0.488; in test [10] it was -0.0045 (inactive).

Values taken from PubChem BioAssay.
